# Experimental data published in PubChem BioAssay (NCATS).
# Inconclusive results are not listed. Where a call stands in place of a potency, no number is given. Unmarked numbers belong to inactive results. Calls of active or inactive are those of the source. Calls follow the shape of the dose curve; as a rule, active = well fitted inhibition curve with a large enough effect; inconclusive = small, poorly fitted or top-dose-only effect; inactive = flat fitted curve, though single readings scatter.
# Molecular target: Aldehyde dehydrogenase, mitochondrial (Homo sapiens) (UniProt P05091)
# Assay: qHTS for Inhibitors of the Aldehyde Dehydrogenase Family (ALDH2) Primary screen (AID 2061308); also: nearly all actives have a fitted effect of over 55% in size
# Details: ALDH2 enzyme inhibition qHTS, 1536-well; series mostly up to 56 µM
SMILES,Potency,"activity change, negative = inhibition"
C/C=C(/C)C(=O)O[C@@H]1C[C@@H](OC(=O)CC(C)C)C2(C)C3C(=O)C=C(C)C2C3C1(C)C (some centres undefined),inactive,–
CC(=O)OCC1OC(OC2COC(OC3COC(OC4C(OC5C(CO)OC(OC6CCC7(C)C(CCC8(C)C7CC=C7C9CC(C)(C)CCC9(C(=O)OC9OC(CO)C(O)C(O)C9OC9OCC(OC%10OCC(O)(CO)C%10O)C(O)C9O)C(O)CC78C)C6(C)C)C(O)C5O)OCC(O)C4O)C(O)C3O)C(O)C2O)C(OC(=O)/C=C/c2ccccc2)C(O)C1OC(C)=O (centres undefined),–,6.5% [at 11.2 µM]
C=CC(C)(O)C1CC2C3(C)CCCC(C)(C)C3C(O)C(O)C2(C)O1 (centres undefined),inactive,–
CC1=C(C)C(=O)OC(C(C)C2CCC3C4C5OC5C5(O)CC(OC6OC(CO)C(OC7OC(C)C(O)C(O)C7O)C(O)C6O)CC(O)C5(C)C4CCC23C)C1 (centres undefined),inactive,–
C=CC(C)(O)CC/C=C(\C)C(=O)O[C@@H]1[C@@H](O)[C@H](OC(C)(C=C)CC/C=C(\C)C(=O)O)O[C@H](CO)[C@H]1OC(=O)/C(C)=C/CCC(C)(O)C=C (some centres undefined),inactive,–
CC1(C=O)CCCC2(C)C1CCC13CC(CO)C(CCC12)C3 (centres undefined),inactive,–
Cn1ncnc1[C@@H]1c2n[nH]c(=O)c3cc(F)cc(c23)N[C@H]1c1ccc(F)cc1,inactive,–
C/C(=C\CCC(C)C1CC(O)C2(C)C3CCC4C(C)(C)C(OC5OCC(O)C(O)C5O)CCC45CC35CC(O)C12C)C(=O)O (centres undefined),inactive,–
C=C1C(OC2OC(CO)C(O)C(O)C2O)CC2C(C)(C)C(O)CCC2(C)C1CC/C(C)=C\COC(=O)CC(=O)O (centres undefined),inactive,–
